The list is not random: actives were taken first. Their share in the collection is about 17%.
ClpP mod – qHTS Assay for Activators of ClpP | purified B. subtilis ClpP, FRET peptide cleavage, 20 min | hit rate 1.9% among 340,000 | ATP-dependent Clp protease proteolytic subunit (Bacillus subtilis (strain 168)), P80244 | Potency, µM (doses to about 57.5 µM); active = well fitted falling curve with a large enough effect; inconclusive = small, poorly fitted or top-dose-only effect; inactive = no such curve, though single readings can be large or run the other way; note: the source files actives as falling curves though it sought activators and does not explain the sign; nearly all actives have a fitted effect of over 65% in size
Target sequence (P80244 whole entry, looked up): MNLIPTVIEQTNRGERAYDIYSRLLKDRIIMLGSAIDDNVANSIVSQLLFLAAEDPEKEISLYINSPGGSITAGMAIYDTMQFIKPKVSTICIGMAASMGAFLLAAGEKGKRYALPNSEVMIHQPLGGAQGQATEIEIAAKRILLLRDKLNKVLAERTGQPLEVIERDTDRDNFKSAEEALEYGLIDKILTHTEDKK
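Purified B. subtilis ClpP, 10 microg/mL final in Tris/HCl pH8 with KCl, BSA, glycerol and Tween-20, cleaved an Abz/nitrotyrosine-quenched decapeptide. Fluorescence (ex 320, em 430) was read at 0 and 20 min at room temperature. Delta was normalized to 5.8 microM ADEP and DMSO/no-enzyme controls.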
TDP1 cell CPT – DT40-hTDP1 cell growth loss with CPT; chicken DT40 Tdp1-/-;hTDP1 cells + 20 nM CPT, ATP luminescence, 48 h; Potency, µM (titrated, usually from 46.2 µM), hits mostly inhibitors; hit rate 12% among 420,000; note: nearly all actives have a fitted effect of over 55% in size
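Chicken DT40 Tdp1-/- cells complemented with human TDP1, 400 cells/well, exposed to compounds plus 20 nM camptothecin for at least 48 h at 37 C; viability read as ATP content by CellTiter-Glo luminescence.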
DT40 TDP1 no CPT – qHTS for Inhibitors of human tyrosyl-DNA phosphodiesterase 1 (TDP1): qHTS in cells in absence of CPT | DT40 Tdp1-/- hTDP1 cells, no CPT, ATP luminescence, 48 h | Potency, µM (titrated, usually from 46.2 µM), hits mostly inhibitors | hit rate 15% among 420,000 | AID 686978, 2013; note: nearly all actives have a fitted effect of over 55% in size
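Luminescent ATP content (CellTiter-Glo) served as the growth readout. Knockout chicken DT40 cells expressing human TDP1 were exposed to compounds without camptothecin for a minimum 48 hr at 37 °C.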
TDP1 inh – TDP1 (human) enzyme inhibition. hit rate 0.28% among 350,000. AID 485290. recombinant TDP1, AlphaScreen DNA substrate cleavage. Potency, µM (doses to about 130 µM), actives largely listed as inhibitors. Q9NUW8; note: nearly all actives have a fitted effect of over 40% in size
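AlphaScreen read-out: signal falls as enzyme removes the 3' tyrosine-FITC from a 5'-biotinylated DNA oligo (15 nM, 5 min, RT). Enzyme was E. coli-made recombinant Tdp1 at 1 nM, exposed to compound for 15 min beforehand; beads 10 ug/ml, 10 min.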
Large screens that a line does not name were inactive. Unless noted, calls come from the whole dose curve; as a rule, active = well fitted curve in the direction sought with a large enough effect; inconclusive = small, poorly fitted or top-dose-only effect, or another doubt; inactive = no such curve, though single readings can be large; an effect the other way counts as inactive or inconclusive.

COc1ccccc1N1CCN(C(=O)c2ccc(Nc3nc4ccccc4n4nnnc34)cc2)CC1	TDP1 cell CPT 9.2µM, DT40 TDP1 no CPT inconclusive
O=C(CN1C(=O)/C(=C/c2ccc(Cl)cc2)SC1=S)NC1C=CS(=O)(=O)C1 (stereo not given)	TDP1 cell CPT 6.51µM, DT40 TDP1 no CPT 5.8µM
O=S1(=O)CCOC[C@H](Cc2ccccc2)N1Cc1cccc(F)c1	DT40 TDP1 no CPT inconclusive (no result: TDP1 inh)
Cc1ccc(-c2nnc(Nc3cccc(O)c3)c3ccccc23)cc1S(=O)(=O)N1CCOCC1	TDP1 cell CPT inconclusive, DT40 TDP1 no CPT 11.6µM
CN(C(=O)COC(=O)CCC(=O)c1ccc(F)cc1)C1CCCCC1	none (no result: ClpP mod)
Cc1ccc(CNC(=O)CCS(=O)(=O)c2cc3c4c(c2)CCN4C(=O)CC3)cc1	none
Cc1ccc(NC(=O)c2c(C)oc3ccc(O)c(CN4CCN(Cc5ccccc5)CC4)c23)cc1	TDP1 cell CPT 21µM
COC(=O)c1ccccc1NC(=O)Cn1c(-c2nonc2N)nc2ccccc21	TDP1 cell CPT 0.79µM, DT40 TDP1 no CPT 0.71µM
Cc1ccc2cc(C(c3nnnn3C3CCCC3)N(Cc3ccccc3)Cc3ccco3)c(=O)[nH]c2c1 (stereo not given)	ClpP mod 22µM, TDP1 cell CPT 21µM, DT40 TDP1 no CPT inconclusive
Cc1ccc(S(=O)(=O)SC/C=C/CSS(=O)(=O)c2ccc(C)cc2)cc1	TDP1 cell CPT inconclusive, DT40 TDP1 no CPT 15µM (no result: TDP1 inh)
COc1cc(C=Cc2nnc3c4ccccc4cnn23)cc(OC)c1OC	TDP1 cell CPT 3.3µM, DT40 TDP1 no CPT 0.82µM (no result: TDP1 inh)
O=c1c2ccccc2oc2ccc(-c3ccoc3)cc12	DT40 TDP1 no CPT inconclusive (no result: TDP1 inh)
CCC(=O)Nc1nc2ccc3nc(C)sc3c2s1	TDP1 cell CPT inconclusive, DT40 TDP1 no CPT 21µM
CCCN(C(=O)c1cc2c(s1)-c1ccccc1OC2)c1ccccc1F	none (no result: TDP1 cell CPT, DT40 TDP1 no CPT)
COc1cc(Cl)c(C)cc1NC(=O)CN1CCN(C(=O)C2CC2)CC1	TDP1 cell CPT inconclusive, DT40 TDP1 no CPT inconclusive
Cc1cc2nc(-c3ccc(OCc4ccc(F)cc4)cc3)cc(C(F)(F)F)n2n1	none
CCOC(=O)C1CCCN(C(=O)c2sc3nc(-c4ccccc4)cn3c2C)C1 (stereo not given)	TDP1 cell CPT inconclusive, DT40 TDP1 no CPT inconclusive
Cc1c(NC(=O)c2cccc(-c3cc4ccccc4oc3=O)c2)cccc1-c1nc2ncccc2o1	ClpP mod 22µM, TDP1 cell CPT 26µM, DT40 TDP1 no CPT 21µM
COc1ccc(C(=O)N2CCC[C@@]3(CCN(Cc4ccccc4OC)C3)C2)cc1	DT40 TDP1 no CPT inconclusive (no result: ClpP mod, TDP1 inh)
CCCCCN(C(=O)CCC(=O)OCCOc1ccc(OCC)cc1)c1c(N)n(CCCC)c(=O)[nH]c1=O	TDP1 cell CPT inconclusive (no result: TDP1 inh)
CCCn1c(N)c(N(CCOC)C(=O)Cc2ccc(S(=O)(=O)N3CCOCC3)s2)c(=O)[nH]c1=O	none
COc1ccc(C(=O)NCCn2cc(SCc3cc(C)ccc3C)c3ccccc32)cc1	TDP1 cell CPT 13µM, DT40 TDP1 no CPT inconclusive
CCOC(=O)c1oc2ccccc2c1CN1CCCCC1	none
CSc1ccc(Cl)c(C(=O)NCCOc2cc(C(C)C)ccc2C)c1	TDP1 cell CPT 29.1µM, DT40 TDP1 no CPT 25.9µM
CCCCCC(=O)N1C[C@@H](n2cc(COC(=O)c3ccccc3)nn2)[C@H](O)C[C@@H]1c1ccccc1	DT40 TDP1 no CPT inconclusive (no result: TDP1 inh)
COCCNc1oc(/C=C/c2ccc(F)cc2)nc1S(=O)(=O)c1ccccc1	none
COc1ccc(/C=N/n2cc(-c3ccccc3)nc2N)cc1	TDP1 cell CPT 3.26µM, DT40 TDP1 no CPT 5.17µM
CCOC(=O)C1CCN(c2c(NCCCN(CC)c3ccccc3)c(=O)c2=O)CC1	none
CCC(Sc1nc2cc(OC)c(OC)cc2c(=O)n1Cc1ccc(Cl)cc1)C(=O)NCCOC (stereo not given)	none
O=C(CNCc1ccccc1Cl)Nc1cc(S(=O)(=O)N2CCOCC2)ccc1Cl	DT40 TDP1 no CPT inconclusive
CCc1nc2ccc(C(=O)NCCC(C)C)cn2c1N(CCN(C)C)CC1CC1	none (no result: TDP1 inh)
CC(C)CC1C(=O)N(Cc2cn(CCC3OCCO3)nn2)CCS(=O)(=O)N1Cc1ccc(-c2ccc(F)cc2)cc1 (stereo not given)	TDP1 cell CPT inconclusive, DT40 TDP1 no CPT 23µM (no result: TDP1 inh)
CCC1CN(C(=O)NCc2ccc(F)cc2)c2ccccc2O1 (stereo not given)	TDP1 cell CPT inconclusive, DT40 TDP1 no CPT inconclusive
Cc1ccc(C)c(C(=O)CN2C(=O)NC3(CCc4ccccc43)C2=O)c1 (stereo not given)	TDP1 cell CPT inconclusive, DT40 TDP1 no CPT inconclusive
CCCNC(=S)N1CCN(C)CC1	ClpP mod 7.1µM (no result: TDP1 inh)
COC(=O)C1=C(C)NC2=C(C(=O)CC(C)(C)C2)C1c1cccc(C)n1 (stereo not given)	ClpP mod inconclusive
COc1ccccc1NC(=O)c1ccc2c(c1)C(=O)N(Cc1ccco1)C2=O	TDP1 cell CPT inconclusive
N#CC1(NC(=O)CSc2nnc3n2CCCCC3)CCCCC1	none
Cc1ccc(S(=O)(=O)n2nc(-c3ccco3)nc2NCc2ccc(N(C)C)cc2)cc1	TDP1 cell CPT inconclusive, DT40 TDP1 no CPT 23µM
COc1ccc([C@H]2CC(=O)C=C(c3cc(Cl)ccc3OC)C2)cc1	TDP1 cell CPT 13µM, DT40 TDP1 no CPT inconclusive
CNc1nc(-c2ccccc2)nc(-c2ccccc2)c1C#N	TDP1 cell CPT inconclusive
Cc1cc(CN(Nc2ccccc2)c2ccccc2)cc(C)n1	TDP1 cell CPT inconclusive, DT40 TDP1 no CPT 14.6µM (no result: TDP1 inh)
CN(Cc1ccccc1)c1ccc(C(CC(N)=O)NC(=O)c2ccccc2)cc1[N+](=O)[O-] (stereo not given)	TDP1 cell CPT 23.1µM, DT40 TDP1 no CPT 16.4µM (no result: TDP1 inh)
COc1ccc2c(CN3CCN(Cc4ccccc4)CC3)cc(=O)oc2c1	TDP1 cell CPT inconclusive, DT40 TDP1 no CPT 23µM (no result: TDP1 inh)
Cc1cccc(-n2ncc3c2CCCC3NC(=O)CCCN2CCCCC2=O)c1C (stereo not given)	none
COc1cccc(OCCn2cc(/C=N/NC(=O)c3ccncc3)c3ccccc32)c1	TDP1 cell CPT inconclusive, DT40 TDP1 no CPT inconclusive
Cc1ccccc1Cn1c2ccccc2c2cnn(CC(=O)NCCc3ccc(Cl)cc3)c(=O)c21	TDP1 cell CPT inconclusive, DT40 TDP1 no CPT 18µM
COc1ccc(C2=NC(C)(C)N(CC(=O)Nc3cccc(C)c3)C2=O)cc1	TDP1 cell CPT 4.61µM, DT40 TDP1 no CPT 3.66µM
CCc1ccc(C2C(C(=O)Nc3ccccc3C)=C(C)Nc3nc(SCc4cccc(OC)c4)nn32)cc1 (stereo not given)	none
FC(F)(F)c1cccc(Cn2c3[n+](c4ccc(C(F)(F)F)cc42)CCCCC3)c1	TDP1 cell CPT inconclusive, DT40 TDP1 no CPT 23µM (no result: ClpP mod)
Cc1cccc(Cn2cc3c(=O)n(CC(=O)Nc4ccc(C)c(F)c4)nc-3c3cc(F)ccc32)c1	none
Cc1ccc(NC(=O)c2c(C)oc3ccc(O)c(CN4CCOCC4)c23)c(C)c1	none
C=C(NC(=O)C(=C)NC(=O)c1csc(C2=N[C@@H]3c4csc(n4)[C@H]4NC(=O)c5csc(n5)[C@H]([C@](C)(O)[C@@H](C)O)NC(=O)[C@H]5CSC(=N5)C(=CC)NC(=O)C([C@@H](C)O)NC(=O)c5csc(n5)[C@]3(CC2)NC(=O)[C@H](C)NC(=O)C(=C)NC(=O)[C@H](C)NC(=O)C([C@@H](C)CC)NC2C=Cc3c([C@H](C)O)cc(nc3C2O)C(=O)O[C@@H]4C)n1)C(N)=O (stereo not given in full)	TDP1 cell CPT 7.18µM, DT40 TDP1 no CPT 5.08µM (no result: ClpP mod, TDP1 inh)
CCc1cc2c(=O)[nH]c(-c3ccncc3)nc2s1	ClpP mod inconclusive
Cc1ccc(NC(=O)c2c(Cl)nc3ccccn23)cc1	none (no result: ClpP mod)
Cc1cccc(OCc2nc(-c3ccccn3)n[nH]2)c1	TDP1 cell CPT 21µM, DT40 TDP1 no CPT 15µM
Cc1ccc(C)c(OCc2cc(C(=O)NC3CCOC(C)(C)C3)no2)c1 (stereo not given)	none
Cc1ccc(S(=O)(=O)c2nc(-c3cccs3)oc2SC(C)C)cc1	TDP1 cell CPT inconclusive, DT40 TDP1 no CPT inconclusive
CC1CCN(CC(=O)Nc2cccc(C(=O)Nc3cccc(C(F)(F)F)c3)c2)CC1	TDP1 cell CPT inconclusive, DT40 TDP1 no CPT 16µM (no result: ClpP mod)

Screens: PubChem, National Center for Advancing Translational Sciences (NCATS)
